{"source": "the supplement of paper PMC4894684", "note": "Where a name gives a salt, the structure may show the parent alone. ± gives the standard deviation of the averaged measurements.", "data": [{"test_system": "Toxoplasma gondii RH (in HFF)", "assay": "parasite growth relative to the screen mean (all compounds = 100%); higher = less inhibition of parasite growth", "conditions": "5 µM; 72 h; oxygen 21 %", "in_short": "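Values give growth relative to the screen mean. The screen mean (all compounds) is set at 100%, and two screens were averaged. Compounds at 5 µM final were placed on confluent human foreskin fibroblasts, which were infected within 2 h with RH β-Gal–GFP Toxoplasma (MOI 1:5) and kept 72 h at 21% O2 before a CPRG β-Gal readout against in-plate standard curves.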", "units": {"parasite growth": "%"}, "values": [{"smiles": "CCN1CCC[C@H]1CNC(=O)c1c(O)c(Cl)cc(Cl)c1OC", "note": "[Raclopride]", "parasite growth": "138 ± 25"}, {"smiles": "Nc1c2c(nc3ccccc13)CCCC2", "note": "[Tacrine hydrochloride]", "parasite growth": "130 ± 27"}, {"smiles": "CC(C)NCC(O)COc1cccc2ccccc12", "note": "(stereo not drawn) [Propranolol hydrochloride]", "parasite growth": "99.4 ± 14"}, {"smiles": "N[C@@H](C(=O)O)c1ccc(C(=O)O)c(C(=O)O)c1", "parasite growth": "117 ± 7.7"}, {"smiles": "CCCOc1ccc(Br)cc1-c1cc(-c2ccc(Cl)cc2)[nH]c1-c1ccncc1", "parasite growth": "37 ± 9"}, {"smiles": "CC(C)(CO)Cc1cc(C(C)(C)C)c(O)c(C(C)(C)C)c1", "parasite growth": "192 ± 11"}, {"smiles": "COC(=O)Nc1ccc2[nH]cc(CCNC(C)=O)c2c1", "parasite growth": "81 ± 2.9"}, {"smiles": "Cc1nc2sccn2c(=O)c1CCN1CCC(=C(c2ccc(F)cc2)c2ccc(F)cc2)CC1", "note": "[Ritanserin]", "parasite growth": "123 ± 15"}, {"smiles": "CC(Cc1ccccc1)(NC(=O)CN)c1ccccc1", "note": "(stereo not drawn) [Remacemide hydrochloride]", "parasite growth": "129 ± 5.9"}, {"smiles": "COc1cccc2c1C(=O)c1c(O)c3c(c(O)c1C2=O)C[C@@](O)(C(=O)CO)C[C@@H]3O[C@H]1C[C@H](N)[C@H](O)[C@H](C)O1", "note": "[Doxorubicin hydrochloride]", "parasite growth": "18.4 ± 7.7"}, {"smiles": "C[C@](N)(Cc1ccc(O)c(O)c1)C(=O)O", "note": "[L-(-)- α-Methyldopa]", "parasite growth": "146 ± 39"}, {"smiles": "N=C(N)c1ccc(N2CCN(C3CCN(CC(=O)O)CC3)CC2)cc1", "parasite growth": "128 ± 33"}, {"smiles": "CC(C(=O)O)c1ccc(-c2ccccc2)c(F)c1", "note": "(stereo not drawn) [Flurbiprofen]", "parasite growth": "139 ± 26"}, {"smiles": "O=C(O)Cn1c(C(=O)Nc2nc(-c3ccccc3Cl)cs2)cc2ccccc21", "parasite growth": "133 ± 2.8"}, {"smiles": "NC(C(=O)O)c1cc(O)cc(O)c1", "note": "(racemic)", "parasite growth": "142 ± 15"}, {"smiles": "CN1[C@@H]2CC[C@H]1C[C@@H](OC(=O)c1c[nH]c3ccccc13)C2", "note": "[Tropisetron hydrochloride]", "parasite growth": "106 ± 3.1"}, {"smiles": "C[C@@H](CN1CCC(n2c(=O)[nH]c3cc(Cl)ccc32)CC1)NC(=O)c1ccc2ccccc2c1", "parasite growth": "5.93 ± 2.3"}, {"smiles": "CCOC(=O)c1cnc2c(cnn2CC)c1NN=C(C)C", "note": "[Etazolate hydrochloride]", "parasite growth": "127 ± 21"}, {"smiles": "COc1ccc(/C=C/C(=O)Nc2ccccc2C(=O)O)cc1OC", "note": "[Tranilast]", "parasite growth": "111 ± 30"}, {"smiles": "CC12CC3CC(C)(C1)CC(N)(C3)C2", "note": "[Memantine hydrochloride]", "parasite growth": "123 ± 4.8"}, {"smiles": "CCCCCCC(=O)OC1CC(C)(C)NC(C)(C)C1", "note": "[TMPH hydrochloride]", "parasite growth": "123 ± 14"}, {"smiles": "CC(=O)Nc1ccc(O)cc1", "note": "[Acetaminophen]", "parasite growth": "105 ± 2.7"}, {"smiles": "CCC(=O)NC1CCc2cccc(OC)c2C1", "note": "(stereo not drawn)", "parasite growth": "84.3 ± 9.1"}, {"smiles": "CC(C)NCC(O)c1ccc2ccccc2c1", "note": "(stereo not drawn) [Pronethalol hydrochloride]", "parasite growth": "117 ± 28"}, {"smiles": "COc1ccc(-n2[nH]c3c4c(ncc3c2=O)CCCCC4)cc1", "parasite growth": "105 ± 28"}, {"smiles": "c1ccc2oc(C3=NCCN3)cc2c1", "note": "[2-BFI hydrochloride]", "parasite growth": "109 ± 12"}, {"smiles": "CCSC(=N)N", "note": "[EIT hydrobromide]", "parasite growth": "166 ± 23"}, {"smiles": "O=S(=O)(c1cccc2cnccc12)N1CCCNCC1", "note": "[Fasudil hydrochloride]", "parasite growth": "90.6 ± 21"}, {"smiles": "CC(C)NCC(O)COc1ccc(CCOCC2CC2)cc1", "note": "(stereo not drawn) [Betaxolol hydrochloride]", "parasite growth": "89.4 ± 13"}, {"smiles": "O=C(c1ccc(Nc2nccc(-c3cc4ccccc4s3)n2)cc1)N1CCC(N2CCCC2)CC1", "parasite growth": "< 0"}, {"smiles": "CC[N+](CC)(CC)CC(=O)Nc1c(C)cccc1C", "note": "[QX 314 bromide]", "parasite growth": "63.6 ± 9.3"}, {"smiles": "O=C(Cc1ccccc1)Nc1nc2ccc(Cl)cc2c2nc(-c3ccco3)nn12", "parasite growth": "121 ± 57"}, {"smiles": "C=CCNC(=O)c1cc([N+](=O)[O-])cc2c(=O)[nH]c(Nc3ccc(Cl)c(Cl)c3)nc12", "parasite growth": "89.6 ± 4.6"}, {"smiles": "CCCCCCCCCCCCCCCC(=O)O[C@H](CC(=O)O)C[N+](C)(C)C", "note": "(racemic) [(±)-Palmitoylcarnitine chloride]", "parasite growth": "108 ± 22"}, {"smiles": "O=C(O)c1cc(=O)c2ccccc2[nH]1", "note": "[Kynurenic acid]", "parasite growth": "123 ± 18"}, {"smiles": "CCCCC[C@H](O)/C=C/[C@H]1[C@H](O)CC(=O)[C@@H]1CCCCCCC(=O)O", "note": "[Alprostadil]", "parasite growth": "140 ± 6"}, {"smiles": "CC(C)NCCN(C(C)C)S(=O)(=O)c1ccc(Cl)cc1Cl", "parasite growth": "142 ± 34"}, {"smiles": "COc1ccc2[nH]c(C(=O)c3ccccc3)cc2c1", "parasite growth": "38.5 ± 2.6"}]}]}
